A selection: hits, their analogues and other compounds. The true share with any hit is near 2.3%.
M1 PAM: human M1 muscarinic receptor positive allosteric modulators, primary screen, CHO-K1 cells, Fluo-8 calcium fluorescence, 1536-well. activation, % at 3 µM. CHO-K1 hM1, ACh EC20; 0% = ACh EC20, 100% = maximal ACh. Muscarinic acetylcholine receptor M1 (Homo sapiens), P11229. 360,000 tested, 0.088% active; in the data active means activation above about 19%, passing the limit was not always enough
Target sequence (P11229 whole entry, looked up): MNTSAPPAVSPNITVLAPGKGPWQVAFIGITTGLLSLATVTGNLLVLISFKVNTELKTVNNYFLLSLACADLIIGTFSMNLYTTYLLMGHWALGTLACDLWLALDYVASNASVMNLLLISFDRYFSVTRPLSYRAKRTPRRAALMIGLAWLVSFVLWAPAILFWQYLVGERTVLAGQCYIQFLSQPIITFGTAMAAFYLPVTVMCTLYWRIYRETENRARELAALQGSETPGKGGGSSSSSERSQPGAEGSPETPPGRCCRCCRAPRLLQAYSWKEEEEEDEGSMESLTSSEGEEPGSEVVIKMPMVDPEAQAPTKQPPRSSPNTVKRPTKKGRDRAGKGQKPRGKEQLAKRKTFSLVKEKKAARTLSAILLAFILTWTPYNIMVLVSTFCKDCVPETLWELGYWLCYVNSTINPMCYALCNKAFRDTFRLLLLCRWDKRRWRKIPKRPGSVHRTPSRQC
CHRM1 antagonist: human M1 muscarinic receptor antagonists, primary screen, CHO-K1 cells, Fluo-8 calcium fluorescence, 1536-well; CHO-K1 hM1, ACh EC80 antagonist; 360,000 tested, 1.3% active; Muscarinic acetylcholine receptor M1 (Homo sapiens), P11229; inhibition, % at 3 µM;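 active means percent inhibition above its own plate's cutoff, namely the mean of that plate's compound wells plus 3 SD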;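 further: peak over basal fluorescence ratio during 140 s after agonist addition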
CHO-K1 Ca antag: counter-screen for M1 antagonists: effect in parental CHO-K1 cells; inhibition, % at 3 µM; 360,000 tested, 0.6% active; AID 602250; ATP-induced calcium, Fluo-8 fluorescence;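 active means inhibition above a per-plate cutoff, the plate's mean sample inhibition plus 3 SD, cut at about 24% in these data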
M1 PAM parental: nonselective calcium activators in parental CHO-K1 cells, primary screen, counter-screen for M1 PAM project, cell-based, Fluo-8 calcium fluorescence, full deck, 1536-well; activation, % at 3 µM; ATP EC20; 0% at ATP EC20, 100% at ATP max; 360,000 tested, 0.02% active; AID 602247, 2012;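 active means activation above the run cutoff, the mean activation of all test compounds plus 3 SD, cut at about 40% in these data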;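 further: peak over basal fluorescence ratio in a 140 s read after ATP addition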
CHRM1 agonist: human M1 muscarinic receptor agonists, primary screen, Fluo-8 calcium fluorescence, CHO-K1 cells, HTS | Muscarinic acetylcholine receptor M1 (Homo sapiens), P11229 | CHO-K1 hM1, agonist mode; 0% DMSO, 100% acetylcholine EC100 | activation, % at 3 µM | 360,000 tested, 0.33% active | AID 588814, 2011;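 active means activation above the run's mean compound activation plus 3 SD, cut at about 16% in these data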;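 further: peak over basal fluorescence ratio within a 140 s kinetic read after compound addition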
M1 ag parental: counter-screen for M1 agonists: effect in parental CHO-K1 cells | Fluo-8 calcium fluorescence; scaled to maximal ATP response, vehicle zero | activation, % at 3 µM | 360,000 tested, 0.48% active; in the data active means activation above about 15%;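 further: untransfected CHO-K1 host cells lacking M1 receptor as counterscreen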
Large screens that a line does not name were inactive.

Cn1c(=O)c2c(nc(SCCN3CCCCC3)n2Cc2ccc(Cl)cc2)n(C)c1=O	CHRM1 antagonist 33
Cc1ccc(Oc2ccc(NC(=O)c3ccco3)cc2)cc1	CHO-K1 Ca antag 26.9
Cc1cccc(OCCCn2c(=O)sc3ccccc32)c1	none
O=C(Nc1ccncc1)C1CCN(S(=O)(=O)c2ccc(Cl)c(C(F)(F)F)c2)CC1	none
Cc1ccc(C(=O)N2C(=S)C(c3ccc(F)cc3)=NC23CCN(C)CC3)cc1	CHRM1 antagonist 56
COc1cccc(C(=O)C2CCCN(Cc3cn(CC(N)=O)c4ccccc34)C2)c1 (centres undefined)	CHO-K1 Ca antag 32
COc1cc(Cl)cc2c1Sc1ccccc1/C2=C/CCN(C)C	CHRM1 antagonist 68.4
O=C(Nc1ccccc1N1CCOCC1)c1ccccc1NS(=O)(=O)c1ccc(F)c(F)c1	CHO-K1 Ca antag 24
OC(CNCCc1ccccc1)COc1ccc(OCC(O)CNCCc2ccccc2)cc1 (centres undefined)	none
O=C(COC(=O)c1ncc(Cl)c(Cl)c1Cl)Nc1ccc(Cl)cn1	none
O=C(CCS(=O)(=O)c1ccccc1)N1CCN(c2ccccc2)CC1	none
Cc1ccc(F)c(CNC(=O)C2(C)CCCN2C(=O)C(C)C)c1F (centres undefined)	none
COc1cccc(OC)c1C(=O)Nc1ccc(N2CCCC2)cc1	CHRM1 antagonist 31
O=C(Nc1cccn2nc(COCCO)nc12)C(c1ccccc1)c1ccccc1	none
Cc1ccccc1NC(=O)c1cccc(S(=O)(=O)N2CCCCC2)c1	none
CN1CCN(S(=O)(=O)c2cccc(C(=O)N(Cc3nnc(-c4ccccc4Cl)o3)C3CC3)c2)CC1	M1 ag parental 16.9
COc1cccc(NC(=S)NC2CC(C)(C)NC(C)(C)C2)c1	CHO-K1 Ca antag 26.1
CCOC(=O)c1cc2sccc2n1CC(=O)Nc1ccc(OC)cc1OC	none
Cc1cc(C)c(S(=O)(=O)N2CCCC(C(=O)NCc3cccnc3)C2)c(C)c1 (centres undefined)	CHRM1 antagonist 34
O=C(Nc1ccccc1Cl)N1CCN(c2ccc3nnc(-c4ccc(F)cc4)n3n2)CC1	none
CCCCn1c(N)c(N(C)C(=O)c2ccc(OCC3CCCO3)cc2)c(=O)[nH]c1=O (centres undefined)	none
CCc1nn(C(C)C(=O)NCc2cccc(OC)c2)c(=O)c2cc3occc3n12 (centres undefined)	none
CC(C)(C)n1cn[nH]c1=S	none
COC(=O)c1ccc(N2CCN(S(=O)(=O)c3ccc4ccccc4c3)CC2)c([N+](=O)[O-])c1	CHO-K1 Ca antag 28
O=C(CN1CCN(S(=O)(=O)c2ccc(Cl)cc2)CC1)c1ccc(O)c(O)c1	M1 PAM 27
C=CCNC(=O)c1ccc(CN2CCC(Cc3ccccc3)CC2)cc1	CHRM1 antagonist 74
Cc1nnc(SCc2cc(=O)n3[nH]cnc3n2)s1	CHO-K1 Ca antag 25
CCc1nn(C(C)C(=O)NCCN2CCN(c3cccc(C)c3C)CC2)c(=O)c2cc3occc3n12 (centres undefined)	none
COc1ccc(NS(=O)(=O)c2csc(C(=O)N3CCCC3)c2)c(OC)c1	none
Cc1sc2ncnc(NCCCN3CCCC3=O)c2c1C	M1 ag parental 18
CCN1CCN(C(=O)c2ccc3c(c2)N(Cc2ccccc2F)C(=O)c2ccccc2S3(=O)=O)CC1	none
